This is part of a sample that, as a whole, favours compounds with a hit. Of some 83,000 tested, about 20% had one in any assay.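 Percent growth is the endpoint: 0 to 100 indicates growth inhibition (40 means 60% inhibition), 0 means no net growth, and negative values indicate cell death.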 A number with no mark means an inactive call. Calls of active or inactive are those of the source. The calls were made as follows: active = growth percent below 10; inactive = the rest.

Holding throughout (experiment): NCI-60 one-dose screen, 48 h (100 = growth as untreated, 0 = no growth, -100 = all killed)
For one assay, the system named is NCI-H23 lung. As to conditions: 10 µM unless noted.
A further assay deals with NCI-H226 lung. The note with it: 10 µM unless noted.
In another assay the test system is NCI-H322M lung. The note with it: 10 µM unless noted.
Another assay deals with NCI-H460 lung. As to conditions: 10 µM unless noted.
The next assay deals with NCI-H522 lung. The note with it: 10 µM.
The next assay has as its system A549/ATCC NSCLC. The note with it: 10 µM unless noted.
Another assay has as its system 786-0 renal. As to conditions: 10 µM unless noted.
Another assay concerns COLO 205 colon. The note with it: 10 µM unless noted.
A further assay deals with DU-145 prostate. The note with it: 10 µM unless noted.
In another assay the test system is K-562 leukemia. The note with it: 10 µM unless noted.
The subject of another assay is MALME-3M melanoma. As to conditions: 10 µM unless noted.
The test system of the next assay is MDA-MB-231 breast. As to conditions: 10 µM unless noted.
For a further assay, the system named is RXF 393 renal. As to conditions: 10 µM unless noted.
For another assay, the system named is SF-268 CNS. The note with it: 10 µM unless noted.
In another assay the test system is SF-295 CNS. The note with it: 10 µM unless noted.
For another assay, the system named is SF-539 CNS. The note with it: 10 µM unless noted.
In another assay the test system is UACC-257 melanoma. As to conditions: 10 µM unless noted.
The next assay has as its system M14 melanoma. The note with it: 10 µM unless noted.
Another assay concerns HOP-92 NSCLC. The note with it: 10 µM.

For `CC(C)(C)c1ccc([I+]c2ccc(C(C)(C)C)cc2)cc1`, the growth with NCI-H23 lung was -13.7% (active); in the assay with NCI-H226 lung, 23.8%; in the assay on NCI-H322M lung, 55.8%; in the assay on NCI-H460 lung, 4.98% (active); with NCI-H522 lung it was 7.79% (active); in the assay on A549/ATCC NSCLC it was 39.9%. For the same compound, the growth in the assay on 786-0 renal was 16.8%; in the assay on COLO 205 colon it was -42.1% (active); in the assay with DU-145 prostate it was -89.1% (active); with K-562 leukemia, 1.42% (active); in the assay with MALME-3M melanoma, -61.2% (active); in the assay on MDA-MB-231 breast, -30.3% (active). The growth in the assay on RXF 393 renal was 0.632% (active); in the assay with SF-268 CNS, 1.36% (active); in the assay with SF-295 CNS, 23.7%; in the assay on SF-539 CNS it was 21.2%; in the assay on UACC-257 melanoma, 1.08% (active); in the assay on M14 melanoma, 2.73% (active).
As to `CCCCn1c(Cc2ccc(OC)cc2)nc2cc(OC)c(OC)cc2c1=O`, the growth is 62.1% in the assay on NCI-H23 lung; 68.1% with NCI-H226 lung; 101% in the assay with NCI-H322M lung; 99.2% with NCI-H460 lung; 87% in the assay on NCI-H522 lung; 19.7% with A549/ATCC NSCLC. In addition, the growth with COLO 205 colon was 107%; in the assay on DU-145 prostate, 103%; in the assay with K-562 leukemia, 48.6%; in the assay on MALME-3M melanoma, 112%; in the assay on MDA-MB-231 breast, 73.9%; in the assay on SF-268 CNS, 86.1%. The figures for the growth with SF-539 CNS, in the assay with UACC-257 melanoma and in the assay on M14 melanoma were 103%, -56.6% (active) and 119%, respectively.
On to `CC1CCCCC[N+]12CCCC2` (stereo unspecified), for which the growth was 111% in the assay on NCI-H23 lung; 93.6% in the assay with NCI-H226 lung; 96.4% with NCI-H322M lung; 113% in the assay on NCI-H460 lung; 103% in the assay on A549/ATCC NSCLC; 96.8% in the assay on 786-0 renal. For the same compound, the growth was 108% in the assay on COLO 205 colon; 105% in the assay on DU-145 prostate; 107% in the assay with K-562 leukemia; 100% in the assay on MALME-3M melanoma; 99% with MDA-MB-231 breast; 92% with RXF 393 renal. Also, the growth is 109% with SF-268 CNS; 92.2% in the assay on SF-295 CNS; 104% with SF-539 CNS; 104% in the assay with UACC-257 melanoma; 102% with M14 melanoma.
As for `CN(C)CCOC(=O)C(C)(C)C`, the growth was 114% with NCI-H23 lung; 98% in the assay on NCI-H226 lung; 107% with NCI-H322M lung; 103% with NCI-H460 lung; 101% in the assay on A549/ATCC NSCLC; 110% in the assay on 786-0 renal. In addition, the growth in the assay on COLO 205 colon was 116%; in the assay with DU-145 prostate it was 122%; with K-562 leukemia, 101%; in the assay on MALME-3M melanoma, 105%; in the assay on MDA-MB-231 breast it was 93.9%; with RXF 393 renal it was 102%. Besides, the growth was 121% in the assay on SF-268 CNS; 108% in the assay on SF-295 CNS; 109% in the assay with SF-539 CNS; 92.5% in the assay on UACC-257 melanoma; 98.3% in the assay with M14 melanoma.
For the compound `O=C(N/N=C/c1coc2ccccc2c1=O)c1cc2oc(-c3ccccc3)cc2[nH]1`, the growth in the assay with NCI-H23 lung was 113%; in the assay on NCI-H226 lung, 114%; in the assay on NCI-H322M lung, 89.4%; with NCI-H460 lung, 105%; in the assay on A549/ATCC NSCLC it was 105%; in the assay on 786-0 renal, 106%. Besides, the growth in the assay with COLO 205 colon was 94.3%; in the assay on DU-145 prostate it was 93.8%; with K-562 leukemia, 82.6%; with MALME-3M melanoma, -5.98% (active); in the assay with MDA-MB-231 breast, 96.8%; with RXF 393 renal, 82%. The growth in the assay with SF-268 CNS is 96.2%; with SF-295 CNS it was 103%; in the assay on SF-539 CNS, 89.8%; in the assay with UACC-257 melanoma, 118%.
With `O=C1C(Br)=CC2C1C1C3CCC3C2(Br)C12OCCO2` (stereo unspecified), the growth in the assay on NCI-H23 lung is 65.8%; with NCI-H226 lung, 59.6%; in the assay on NCI-H322M lung, 54.5%; in the assay on NCI-H460 lung it was 22.6%; in the assay with A549/ATCC NSCLC it was 33.2%; with 786-0 renal, 42.8%. For the same compound, the growth in the assay on COLO 205 colon was 38.9%; with DU-145 prostate, 19.7%; with K-562 leukemia it was 15.8%; with MALME-3M melanoma, 46%; in the assay on MDA-MB-231 breast it was 51.7%; with RXF 393 renal it was 18.4%. The growth is 25.6% in the assay on SF-268 CNS; 31.4% in the assay with SF-295 CNS; 14.5% in the assay with SF-539 CNS; 54% with UACC-257 melanoma; 44.4% in the assay with M14 melanoma.
Take `COc1ccc(-n2nnnc2-c2cn[nH]c2C(F)(F)F)cc1`: the growth in the assay with NCI-H23 lung is 128%; in the assay on NCI-H226 lung, 91%; in the assay on NCI-H322M lung, 105%; in the assay with HOP-92 NSCLC, 91.8%; in the assay on NCI-H522 lung it was 79.3%; in the assay on A549/ATCC NSCLC, 104%. The growth in the assay on 786-0 renal was 106%; in the assay on COLO 205 colon it was 96.8%; in the assay on DU-145 prostate it was 101%; with K-562 leukemia it was 87.2%; in the assay on MALME-3M melanoma, 107%; with MDA-MB-231 breast it was 83.4%. In addition, the growth in the assay on RXF 393 renal is -6.74% (active); with SF-268 CNS, 109%; in the assay with SF-295 CNS, 88.3%; in the assay on SF-539 CNS, 89.6%; with UACC-257 melanoma, 93.7%.
Take `Nc1nc2cc(O)ccc2n2cc3c(F)cccc3c12`: the growth with NCI-H23 lung was 40.9%; with NCI-H226 lung it was 54.8%; in the assay with NCI-H322M lung it was 32.5%; in the assay with NCI-H460 lung, 2.35% (active); in the assay on A549/ATCC NSCLC it was 22.6%; in the assay with 786-0 renal it was 27.6%. The growth is 55.1% in the assay with COLO 205 colon; 33.4% in the assay on DU-145 prostate; 29.4% with K-562 leukemia; 33.3% in the assay on MALME-3M melanoma; 38.8% in the assay with MDA-MB-231 breast; 5.51% (active) in the assay with RXF 393 renal. Moreover, the growth in the assay on SF-268 CNS is 19.1%; with SF-295 CNS, 11.9%; in the assay with SF-539 CNS, 13.7%; with UACC-257 melanoma, 50.9%; in the assay on M14 melanoma, 23%.
Regarding `C=CCC(CCC(CC=C)C(=O)OCC)C(=O)OCC` (stereo unspecified), the growth was 108% in the assay with NCI-H23 lung; 104% with NCI-H226 lung; 83.3% in the assay with NCI-H322M lung; 105% in the assay with NCI-H460 lung; 106% in the assay on A549/ATCC NSCLC; 98.5% with 786-0 renal. Moreover, the growth in the assay with COLO 205 colon was 110%; with DU-145 prostate, 110%; in the assay on K-562 leukemia, 108%; in the assay with MALME-3M melanoma, 96.2%; with MDA-MB-231 breast, 107%; in the assay on RXF 393 renal, 108%. Besides, the growth was 105% in the assay on SF-268 CNS; 91.9% in the assay on SF-295 CNS; 105% in the assay with SF-539 CNS; 113% in the assay with UACC-257 melanoma; 102% in the assay on M14 melanoma.

Values taken from PubChem BioAssay (NCI).
